SMILES strings stand for the structures. Compounds without any hit were thinned out: in the full panel of roughly 83,000, 20% have a hit.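 Treatment: one concentration, 48 hours, 96-well format. Scoring: percent growth, with anything below 10 considered active.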 Unmarked numbers belong to inactive results. Calls of active or inactive are those of the source.

In the experiment the test system is SNB-75 CNS. Kind of experiment: NCI-60 one-dose screen, 48 h (100 = growth as untreated, 0 = no growth, -100 = all killed). The note with it: 10 µM unless noted.
For `O=C1/C(=C/C=C/c2ccco2)SC(=S)N1c1ccccc1`, the growth was 101%.

In the case of `COc1cc(OC)c(S(N)(=O)=O)cc1C(C)=O`, the growth is 130%.

On to `CNC(=O)c1cc(Oc2ccc3nc(NC(=O)c4cc(N5CCOCC5)cc(C(F)(F)F)c4)sc3c2)ccn1`, for which the growth was 71.6%.

`CCCCCc1ccc(S(=O)(=O)Nc2cccc(-c3csc(NC(=O)CCCCCN4CCN(CCO)CC4)n3)c2)cc1`: the growth is 98.5%.

As for `CNC(=O)c1cc(Oc2ccc3nc(NC(=O)c4cccc(OC(F)(F)F)c4)sc3c2)ccn1`, the growth is 45.5%.

Consider `Cc1cc(C)c(N2C(=O)CC(Nc3ccc(Cl)cc3Cl)C2=O)c(C)c1` (stereo not given), for which the growth is 93%.

For `Cc1ccc(C(=O)NN2C(=O)/C(=C/C=C/c3ccco3)SC2=S)cc1`, the growth was 94.5%.

Turning to `CC/C(=C/c1c(O)cccc1OC)c1ccc2c(OC)cccc2[o+]1`, the growth is 98.8%.

Consider `Cc1ccc2c(c1)C(=O)/C(=C/c1cccc(F)c1)S2`, for which the growth was 106%.

In the case of `COc1cc(/C=C2\C(=O)Nc3ccccc32)ccc1OCc1ccc(F)cc1`, the growth is 106%.

Regarding `N/C(=N\C(N)=N\c1nc2ccccc2s1)c1ccc(C(F)(F)F)cc1`, the growth is 97.2%.

As to `CN(C)CCNC(=O)c1ccc(-c2nc3ccc4[nH]ncc4c3c3c2COCC3)cc1`, the growth was -30.1% (active).

On to `O=C(Nc1ccc(N=Cc2c(O)[nH]c3ccccc23)cc1)Nc1nccs1`, for which the growth is 33.4%.

Take `O=C(Nc1nonc1-c1ccccc1)c1ccc(C(F)(F)F)cc1`: the growth is 104%.

Turning to `COc1cccc(C(=O)Nc2cccc(C#Cc3cccc4[nH]nc(N)c34)c2)c1`, the growth is 3.74% (active).
